A number with no mark means an inactive call. Where a call stands in place of a potency, no number is given. Active and inactive are the calls of the source. The call rests on the fitted dose curve. Square brackets hold non-standard residues; d marks the D form. Peptide text beside a SMILES is read from it. * marks the point of attachment. Sta = CC(C)C[C@H](N)[C@@H](O)CC(=O)O; Isovaleryl = CC(C)CC(=O)*
What follows are compounds tested against Gonadotropin-releasing hormone receptor (Homo sapiens) (UniProt P30968) (assay: Human gonadotropin-releasing hormone receptor (GnRHR) small molecule agonists, calcium flux assay in GnRHR-HEK293 cells (AID 1920063; further: nearly all actives have a fitted effect of over 35% in size)). Conditions: calcium flux fluorescence, agonist mode; series mostly up to 57.6 µM.
Chain of Gonadotropin-releasing hormone receptor (Homo sapiens) (P30968 whole entry, looked up): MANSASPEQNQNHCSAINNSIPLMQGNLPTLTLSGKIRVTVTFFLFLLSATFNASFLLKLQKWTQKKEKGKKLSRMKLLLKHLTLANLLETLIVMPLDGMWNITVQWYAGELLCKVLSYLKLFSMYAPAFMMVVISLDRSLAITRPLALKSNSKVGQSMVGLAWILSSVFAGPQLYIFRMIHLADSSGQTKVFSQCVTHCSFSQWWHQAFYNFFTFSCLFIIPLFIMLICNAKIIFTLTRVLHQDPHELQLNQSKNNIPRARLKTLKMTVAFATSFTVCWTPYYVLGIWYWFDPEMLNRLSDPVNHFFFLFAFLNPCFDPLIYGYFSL
Description: National Center for Advancing Translational Sciences [NCATS]
Division of Preclinical Innovation [DPI]
U.S. Environmental Protection Agency [EPA]
National Institutes of Environmental Health Sciences [NIEHS]
National Toxicology Program [NTP]
U.S. Food and Drug Administration [FDA]
Gonadotropin-releasing hormone receptor (GnRHR) is a G-protein-coupled receptor (GPCR) and acts (through phospholipase C) to increase intracellular inositol trisphosphate and then release intracellular calcium stores. Cell-based GnRHR-Hek293 calcium influx assay is using HEK293 cells that have been genetically engineered to express the human GnRHR, which activity can be measured by calcium signaling. A compound/drug can activate (agonist) GnRHR that can be monitored by levels of intracellular calcium.
GnRHR-HEK293 cells developed by Codex Corp contain human GnRHR reporter gene, which was stably integrated into HEK 293 cells. The compound activation can be detected by fluorescence intensity via calcium flux assay. This cell line has been used to screen the Tox21 10K compound library to identify GnRHR agonists.
GnRHR-Hek293 cells were dispensed at 1500cells/4uL/well in 1536-well black wall/clear bottom plates using a multidrop dispenser. After the assay plates were incubated at a 37 C/5% CO2 incubator for 18 hours, 4 uL of Calcium Dye Solution was added to each well. The plates were incubated at 37 C for 1 hour. For agonist mode, 23 nL of compounds dissolved in DMSO, positive controls or DMSO only was transferred to the assay plate by a pin tool station. The fluorescence intensity in the plates was measured using FDSS 7000EX kinetic plate reader with a filter set of Ex/Em=480/540 for 3 min at 1 sec intervals. Each test compound was measured at 15 concentrations and in triplicates.
With C=CC/C=C/C/C=C/C/C=C/C the Potency was “inactive”.
With CN(C)CCCOc1nn(Cc2ccccc2)c2ccccc12 the Potency was “inactive”.
With N#Cc1ccc(C(=O)O)cc1 the Potency was “inactive”.
CCCc1ccc(O)c(OC)c1 was tested, and the Potency was “inactive”.
C[C@]1(Cn2ccnn2)[C@H](C(=O)O)N2C(=O)C[C@H]2S1(=O)=O was tested, and the Potency was “inactive”.
For CCC(C)(CCCC(C)C)OC(C)=O (stereo not given), the Potency was “inactive”.
In the case of CCCCCCCCCCCC[N+](C)(C)CCCCCCCCCCCC, the Potency is reported as “inactive”.
CCCCCCCCCCCCCCCCCC(=O)OCCCCCCCCCCCCCC(C)C was tested, and the Potency was “inactive”.
For COc1ccccc1N1CCN(CCCNc2cc(=O)n(C)c(=O)n2C)CC1, the Potency was “inactive”.
CCCCCCCCCCCCCCCCCCOS(=O)(=O)O was tested, and the Potency was “inactive”.
For CO[Si](CCC1CCC2OC2C1)(OC)OC (stereo not given), the Potency was “inactive”.
With CC(C)(C)c1n[nH]c(=S)n(N)c1=O the Potency was “inactive”.
In the case of O=[N+]([O-])c1cccc(S(=O)(=O)NCCNS(=O)(=O)c2cccc([N+](=O)[O-])c2)c1, the Potency is reported as “inactive”.
NCC[C@H](O)C(=O)N[C@@H]1C[C@H](N)[C@@H](O[C@H]2O[C@H](CN)[C@@H](O)[C@H](O)[C@H]2O)[C@H](O)[C@H]1O[C@H]1O[C@H](CO)[C@@H](O)[C@H](N)[C@H]1O was tested, and the activity change was -0.191% [at 0.217 µM, active compounds read high].
With CC(C)c1ccc2sc3ccccc3c(=O)c2c1 the Potency was “inactive”.
For COCC(=O)Nc1c(I)c(C(=O)NCC(O)CO)c(I)c(C(=O)N(C)CC(O)CO)c1I (stereo not given), the Potency was “inactive”.
In the case of CCc1ccc(CC)cc1, the Potency is reported as “inactive”.
With CCOC(=O)c1ccccc1 the Potency was “inactive”.
With CC(C)(O)C(=O)c1ccccc1 the Potency was “inactive”.
FC(F)(F)C(F)(F)C(F)(F)C(F)(F)C(F)(F)C(F)(F)C(F)(F)C(F)(F)C(F)(F)C(F)(F)F was tested, and the activity change was 0.129% [at 5.22 µM, active compounds read high].
For O=C(CCCCC(=O)Nc1c(I)cc(I)c(C(=O)O)c1I)Nc1c(I)cc(I)c(C(=O)O)c1I, the Potency was “inactive”.
In the case of CCOC(=O)CCc1ccccc1, the Potency is reported as “inactive”.
With CCN(CC)CCSC(=O)C(c1ccccc1)c1ccccc1 the Potency was “inactive”.
O=C(COCCOCCOCC(=O)Nc1c(I)cc(I)c(C(=O)O)c1I)Nc1c(I)cc(I)c(C(=O)O)c1I was tested, and the Potency was “inactive”.
CC(C)=CC(=O)C=C(C)C was tested, and the Potency was “inactive”.
C[Si](C)(CCCN)O[Si](C)(C)CCCN was tested, and the Potency was “inactive”.
Cc1cccc(C)c1OCC(=O)N[C@@H](Cc1ccccc1)[C@@H](O)C[C@H](Cc1ccccc1)NC(=O)[C@H](C(C)C)N1CCCNC1=O was tested, and the Potency was “inactive”.
COc1ccc(C2C(=O)c3ccccc3C2=O)cc1 was tested, and the Potency was “inactive”.
In the case of CC(N)C(=O)OC(C)(C)Cc1ccc(Cl)cc1 (stereo not given), the Potency is reported as “inactive”.
For CCCCNc1ccc(NCCCC)c2c1C(=O)c1ccccc1C2=O, the activity change was -0.141% [at 11.8 µM, active compounds read high].
For CCc1cc(S(=O)(=O)O)c2cc(C(C)C)cccc1-2, the Potency was “inactive”.
For O=C(Nc1ccc(Cl)c(Cl)c1)C1CC1, the Potency was “inactive”.
In the case of CCc1nccnc1C, the Potency is reported as “inactive”.
In the case of O=C(O)CCNC(=O)c1ccccc1, the Potency is reported as “inactive”.
With CC(C)CC(=O)N[C@H](C(=O)N[C@H](C(=O)N[C@@H](CC(C)C)[C@@H](O)CC(=O)N[C@@H](C)C(=O)N[C@@H](CC(C)C)[C@@H](O)CC(=O)O)C(C)C)C(C)C (Isovaleryl-VV[Sta]A[Sta]-OH) the Potency was “inactive”.
For Cn1nnc2c(C(N)=O)ncn2c1=O, the Potency was “inactive”.
For COc1ccc([C@@H]2Sc3ccccc3N(CCN(C)C)C(=O)[C@@H]2OC(C)=O)cc1, the Potency was “inactive”.
CC1OCCC1=O (stereo not given) was tested, and the Potency was “inactive”.
COc1ccc2c(c1OC)C(=O)O[C@@H]2[C@H]1c2c(cc3c(c2OC)OCO3)CCN1C was tested, and the Potency was “inactive”.
c1ccc(CN(CC2=NCCN2)c2ccccc2)cc1 was tested, and the Potency was “inactive”.

Reference: PubChem BioAssay (Tox21)
